For 40 compounds, Potency results are on record in PubChem BioAssay (NCATS).

Where “and” joins values, the source holds several entries; their conditions need not be identical. Equal values may be shown once. Results filed as inconclusive are left out. A call without a number means that no potency is given here. Calls of active or inactive are those of the source. The call rests on the fitted dose curve; in most records, active means well fitted cell-killing curve with a large enough effect; inconclusive means small, poorly fitted or top-dose-only effect, or effect the other way; inactive means no such curve, though single readings can be large or run the other way.
Potency means the concentration at half of the fitted maximal effect.

This test in a line: Viability qHTS for spleen associated tyrosine kinase inhibitor (SYKi) naive MV4-11 cells (AID 1963823). Further: nearly all actives have a fitted effect of over 40% in size. Conditions: MV4-11 AML viability, CellTiter-Glo luminescence, 72 h; series mostly up to 45 µM. An excerpt:
Department of Medicine, Hematology/Oncology
University Hospital Frankfurt, Germany.
Trials have shown promising clinical activity of the selective SYK inhibitor entospletinib in patients with high expressing HOXA9/MEIS1 acute leukemias. As the development of resistance mechanisms is a common problem in the use of targeted drugs, we performed a chemical library screen to identify drug sensitivities in SYK inhibitor resistant AML cells. […] Glucocorticoids are potent immunosuppressants which work in part by inhibiting the transcription of cytokine genes.
Described herein is a viability screen to look for activity in the SYK inhibitor naive cell line against four NCATS compound libraries (MIPE 5.0, NPC, NPACT, and Kinase) totaling 11372 compounds. Active hits were reacquired for confirmation and further secondary assay testing.
SEQUENCE No. (e.g., 1, 2, 3, etc.); […] (e.g., Cells, Incubation, Reagent, etc.); VALUE; DESCRIPTION.
1; Media; 2uL; white, solid-bottom Corning assay plate.
2; Compounds; 23nL; Echo acoustic dispenser.
3; Cell; 5uL; 500 cells per well.
4: Incubation; 72hr; 37 C, 5% CO2, 95% humidity.
5; Reagent; 3uL; CellTiter-Glo reagent (Promega).
6; Incubation; 10min; room temperature.
7; Detection; Luminescence; ViewLux plate reader (PerkinElmer).
NOTES (numbers refer to Sequence numbers above
1. Quantitative high-throughput screening (qHTS) of small molecule compounds was conducted on naive SYKi MV4-11 cell line.
2. Twenty-three nanoliter of small molecule compounds were added to each assay plates using the Echo acoustic dispenser (Beckman Coulter).
3. Cells were seeded into the assay plates at a final density of 500 cells in 5uL of media per well using the Multi-drop Combi dispenser.
4. Plates were covered with stainless steel gasketed lids and incubated for 72 hours at standard cell culture conditions.
5. Viability was assessed by adding 3uL of CellTiter-Glo detection reagent (Promega).
6. Plates were covered with gasket lids and incubated for 10 minutes at room temperature.
7. Luminescence was measured on a ViewLux plate reader (PerkinElmer).
For orientation: qHTS replaces the single test concentration by a dilution series.
`COC1=CC(=O)O[C@@H](/C=C/c2ccccc2)C1`: the Potency entry was “inactive”. For `COP(=S)(OC)Oc1ccc(Sc2ccc(OP(=S)(OC)OC)cc2)cc1` the value was “inactive”. For `C[C@]12CC[C@H]3[C@@H](CCC4=CC(=O)CC[C@@H]43)[C@@H]1CC[C@@H]2O` the value was “inactive”. For `O=C(Nc1ccncc1)C(=O)c1cn(Cc2ccc(Cl)cc2)c2ccccc12`, the Potency was 0.132 µM (active). For `O=C(O)CNC(=O)c1c(O)c2ccccc2n(Cc2ccccc2)c1=O` the value was “inactive”.

In the case of `CCC(C)C(C)(COC(N)=O)COC(N)=O` (stereo not given), the Potency result was “inactive”. For `CCO[C@H]1O[C@@H]2OC3(C)CC[C@H]4[C@H](C)CC[C@@H]([C@H]1C)[C@@]24OO3` the value was 4.22 µM (active); for `C[C@@H]1CN(C2CCC(C#N)(c3ccc(F)cc3)CC2)CC[C@]1(C(=O)O)c1ccccc1` (stereo not given in full), “inactive”. The value for `CCC(C)(O)C1(C(=O)O)COC(=O)C1` (stereo not given) was “inactive”.

Regarding `CC1(C)C(C=C(Cl)Cl)C1C(=O)OC(C#N)c1cccc(Oc2ccccc2)c1` (stereo not given), the Potency is 2.66 µM (active). The value for `NP(N)(=O)NC(=O)c1ccc(F)cc1` was “inactive”; that for `C=C1[C@@]23C(=O)O[C@H](C)[C@]24O[C@@]2(C(=C)[C@]5(C=CC(=O)OC5(C)C)CC[C@]32C)[C@H](O)[C@@]1(C)OC4=O` was “inactive”; that for `O=c1cccc2n1CC1CNC[C@H]2C1` was “inactive”.

In the case of `CCCCCCCCC(=O)NCc1ccc(O)c(OC)c1`, the Potency result was “inactive”. Take `O=C(CCCN1CCC2(CC1)C(=O)NCN2c1ccccc1)c1ccc(F)cc1`: the Potency entry was “inactive”. The value for `CC(=O)O[C@H]1C[C@@H](C)O[C@H]2O[C@@H]3CC4CC[C@@H]5C(CC[C@]6(C)[C@@H](C7=CC(=O)OC7)CC[C@]56O)[C@@]4(C=O)C[C@H]3O[C@]21O` (stereo not given in full) was 0.0432 µM (active); that for `C=C1CC[C@@]2(O)[C@H]3Cc4ccc(O)c5c4[C@@]2(CCN3CC2CC2)[C@H]1O5` was “inactive”; that for `CS(=O)(=O)c1ccc(C(=O)C2C(=O)CCCC2=O)c([N+](=O)[O-])c1` was 6.24 µM (active). For `CN1C(=O)COc2c(C(=O)NC3CN4CCC3CC4)cc(Cl)cc21` (stereo not given) the value was “inactive”; for `COC[C@H]1OC(=O)c2coc3c2[C@@]1(C)C1=C(C3=O)C2CCC(=O)[C@@]2(C)C[C@H]1OC(C)=O` (stereo not given in full), 14.6 µM (active) and 3.32 µM (active); for `Cc1nnc2n1-c1sc(CCC(=O)N3CCOCC3)cc1C(c1ccccc1Cl)=NC2`, “inactive”.

Consider `Cc1sc2c(c1C)C(c1ccc(Cl)cc1)=NC(CC(=O)Nc1ccc(O)cc1)c1nnc(C)n1-2` (stereo not given), for which the Potency was 0.148 µM (active). Take `[N-]=[N+]=CC(=O)OC[C@H](N)C(=O)O`: the Potency entry is “inactive”. The value for `CC(CC(C(N)=O)(c1ccccc1)c1ccccc1)N(C)C` (stereo not given) was “inactive”; that for `CC(C)C(Br)C(=O)NC(N)=O` (stereo not given) was “inactive”; that for `CCC1(c2ccc(N)cc2)CCC(=O)NC1=O` (stereo not given) was “inactive”. The value for `C[C@H](N)C(=O)c1ccccc1` was “inactive”. The value for `CC(=O)NC1CCSC1=O` (stereo not given) was “inactive”; that for `C=C(CO)[C@@]12O[C@@H]1[C@@]1(C)C(=CC2=O)CC[C@@H](O)[C@@H]1C` was 8.2 µM (active); that for `Cc1c(Cl)cccc1S(=O)(=O)Nc1nc(CC(=O)N2CCN(C)CC2)cs1` was “inactive”.

With `CC1=CC2/C=C(\C)CCC(O)C(O)/C=C/C(=O)C23C(=O)NC(CC(C)C)C3C1C` (stereo not given), the Potency is 1.26 µM (active). For `CN1C(=O)CN=C(c2ccccc2)c2cc([N+](=O)[O-])ccc21` the value was “inactive”; for `CC1=C(O)C(=O)C=C2C1=CC=C1[C@@]2(C)CC[C@@]2(C)[C@@H]3C[C@](C)(C(=O)O)CC[C@]3(C)CC[C@]12C`, 0.59 µM (active); for `CCC(C)/C=C(C)/C=C/C1=CC2=C(Cl)C(=O)C(C)(OC(C)=O)C(=O)C2=CO1` (stereo not given), “inactive”. With `NNc1ccccc1`, the Potency result was “inactive”. For `O=C(NCCN1CCC2(CC1)C(=O)NCN2c1cccc(F)c1)c1ccc2ccccc2c1` the value was 9.2 µM (active); for `CC1CCCC(O)CCC/C=C/c2cc(O)cc(O)c2C(=O)O1` (stereo not given), 14.3 µM (active); for `COC1=CC(=O)O[C@@H](CCc2ccccc2)C1`, “inactive”. For `O=C1c2ccccc2C(=O)c2ccccc21` the value was “inactive”. For `Cc1cccc(NC(=O)N[C@H]2CN(C)c3ccccc3C(c3ccccc3)=N2)c1`, the Potency is 25.9 µM (active).
